Experimental data from PubChem BioAssay (Tox21).
A number with no mark means an inactive call. Results filed as inconclusive are left out. Entries that show only a call come without a potency. Active and inactive are the calls of the source. The call rests on the fitted dose curve; in most records, active means well fitted curve in the direction sought with a large enough effect in the repeat runs; inconclusive means weak or mixed curves; inactive means no such curve, though single readings can be large; an effect the other way counts as inactive or inconclusive.

Tests used:
[1] = Human pregnane X receptor (PXR) small molecule agonists, qHTS cell viability counter screen (AID 1346977); further: nearly all actives have a fitted effect of over 50% in size; further: potency means the concentration at half of the fitted maximal effect
Outline: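 PXR-Luc HepG2, 2,000 cells/well, 5% charcoal-stripped FBS; 5hr settle; cpd 24hr, 37C/5% CO2; CellTiter-Fluor at 23hr, read 1hr later (fluorescence).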

[2] = Caspase-3/7 induction in HepG2 cells by small molecules, qHTS assay (AID 1346978); further: nearly all actives have a fitted effect of over 15% in size; further: potency means the concentration at half of the fitted maximal effect
Outline: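 Wild-type HepG2 cells, 2,000/well, settled 5 hr at 37 C and 5% CO2, then compound-treated for 17 hr; caspase-3/7 activity read by luminescent Caspase-Glo 3/7 after 30 min at room temperature.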

[3] = Caspase-3/7 induction in CHO-K1 cells by small molecules, qHTS cell viability counter screen (AID 1346979); further: nearly all actives have a fitted effect of over 35% in size; further: potency means the concentration at half of the fitted maximal effect
Outline: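 Cells (CHO-K1, wild type) are plated at 1,500 per well and incubated 5hr. Test compounds in DMSO are then pinned in, followed by 16hr at 37C and 5% CO2. Viability is read by CellTiter-Fluor fluorescence after 1hr.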

[4] = Caspase-3/7 induction in CHO-K1 cells by small molecules, qHTS assay (AID 1346980); further: nearly all actives have a fitted effect of over 15% in size
Outline: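 Wild-type CHO-K1 cells exposed to compounds for 17hr at 37 C, 5% CO2. Caspase-3/7 activity then measured by Caspase-Glo 3/7 luminescence after 30min at room temperature.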

[5] = Caspase-3/7 induction in HepG2 cells by small molecules, qHTS cell viability counter screen (AID 1346981); further: nearly all actives have a fitted effect of over 30% in size; further: potency means the concentration at half of the fitted maximal effect
Outline: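 Viability determined by CellTiter-Fluor fluorescence in HepG2 wells also used for the luminescent Caspase-Glo 3/7 read. Compounds were present for 16 hr at 37 C, 5% CO2 before reagent addition.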

[6] = biological target: Nuclear receptor subfamily 1 group I member 2 (Homo sapiens) (UniProt O75469); test: Human pregnane X receptor (PXR) small molecule agonists, qHTS assay (AID 1346982); further: nearly all actives have a fitted effect of over 35% in size; further: potency means the concentration at half of the fitted maximal effect
Chain of Nuclear receptor subfamily 1 group I member 2 (Homo sapiens) (O75469 whole entry, looked up): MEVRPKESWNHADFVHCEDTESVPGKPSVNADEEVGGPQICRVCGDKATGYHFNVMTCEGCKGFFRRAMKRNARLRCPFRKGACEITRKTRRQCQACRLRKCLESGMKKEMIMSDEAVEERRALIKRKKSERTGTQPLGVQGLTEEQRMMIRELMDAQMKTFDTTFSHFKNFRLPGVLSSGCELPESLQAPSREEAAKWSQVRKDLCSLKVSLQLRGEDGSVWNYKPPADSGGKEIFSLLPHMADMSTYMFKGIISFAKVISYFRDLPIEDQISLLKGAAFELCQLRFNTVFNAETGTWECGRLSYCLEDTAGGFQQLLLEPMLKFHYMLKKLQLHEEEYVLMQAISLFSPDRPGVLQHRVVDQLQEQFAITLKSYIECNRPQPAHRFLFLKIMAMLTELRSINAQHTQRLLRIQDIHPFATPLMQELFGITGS
Outline: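 Compound-induced hPXR transactivation of a CYP3A4 luciferase reporter was scored in HepG2 PXR-Luc cells over 24 hr at 37 C, 5% CO2, by luminescence.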

[7] = biological target: Cytochrome P450 2C19 (Homo sapiens) (UniProt P33261); test: Cytochrome P450 Family 2 Subfamily C Member 19 (CYP2C19) small molecule antagonists: luciferase reporter qHTS assay (AID 1671197); further: nearly all actives have a fitted effect of over 65% in size; further: potency means the concentration at half of the fitted maximal effect
Chain of Cytochrome P450 2C19 (Homo sapiens) (P33261 whole entry, looked up): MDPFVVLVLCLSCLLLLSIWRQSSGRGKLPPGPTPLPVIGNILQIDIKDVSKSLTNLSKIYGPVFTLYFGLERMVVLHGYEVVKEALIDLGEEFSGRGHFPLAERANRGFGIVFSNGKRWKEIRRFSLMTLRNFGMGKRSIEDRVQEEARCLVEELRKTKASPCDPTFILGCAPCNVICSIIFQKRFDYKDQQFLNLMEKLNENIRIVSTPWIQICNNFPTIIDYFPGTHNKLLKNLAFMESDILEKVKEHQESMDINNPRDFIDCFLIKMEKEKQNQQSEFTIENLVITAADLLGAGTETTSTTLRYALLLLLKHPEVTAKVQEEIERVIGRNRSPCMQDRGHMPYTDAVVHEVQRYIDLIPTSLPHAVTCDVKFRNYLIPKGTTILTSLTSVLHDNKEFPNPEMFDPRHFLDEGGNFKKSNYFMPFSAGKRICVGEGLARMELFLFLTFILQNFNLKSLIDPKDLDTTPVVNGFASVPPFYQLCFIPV
Outline: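 CYP2C19 P450-Glo, 1536-well qHTS. Cpd + enzyme/proluciferin substrate 10 min RT; + NADPH regen, 37C 1 h; stop with luciferin detection reagent, 20 min RT, luminescence (RLU). Pos ctrl ketoconazole.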

[8] = biological target: Cytochrome P450 2C9 (Homo sapiens) (UniProt P11712); test: Cytochrome P450 Family 2 Subfamily C Member 9 (CYP2C9) small molecule antagonists: luciferase reporter qHTS assay (AID 1671198); further: nearly all actives have a fitted effect of over 50% in size; further: potency means the concentration at half of the fitted maximal effect
Chain of Cytochrome P450 2C9 (Homo sapiens) (P11712 whole entry, looked up): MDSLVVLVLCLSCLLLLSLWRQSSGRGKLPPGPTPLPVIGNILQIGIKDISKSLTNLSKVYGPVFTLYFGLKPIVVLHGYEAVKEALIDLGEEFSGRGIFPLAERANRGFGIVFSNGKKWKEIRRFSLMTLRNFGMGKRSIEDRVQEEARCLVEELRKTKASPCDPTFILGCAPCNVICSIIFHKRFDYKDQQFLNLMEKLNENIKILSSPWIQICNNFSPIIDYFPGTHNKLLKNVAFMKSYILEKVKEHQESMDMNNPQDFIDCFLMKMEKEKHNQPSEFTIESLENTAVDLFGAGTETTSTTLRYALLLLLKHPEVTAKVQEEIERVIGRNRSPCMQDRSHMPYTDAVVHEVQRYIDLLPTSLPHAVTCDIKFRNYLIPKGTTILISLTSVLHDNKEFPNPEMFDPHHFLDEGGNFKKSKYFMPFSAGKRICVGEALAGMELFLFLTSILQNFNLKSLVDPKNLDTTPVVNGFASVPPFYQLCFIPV
Outline: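 P450-Glo proluciferin substrate with CYP2C9 enzyme; 10 min RT preincubation, then NADPH regeneration 1 h at 37C; luciferin detection reagent 20 min RT, luminescence in relative luminescence units.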

[9] = biological target: Cytochrome P450 1A2 (Homo sapiens) (UniProt P05177); test: Cytochrome P450 Family 1 Subfamily A Member 2 (CYP1A2) small molecule antagonists: luciferase reporter qHTS assay (AID 1671199); further: nearly all actives have a fitted effect of over 50% in size; further: potency means the concentration at half of the fitted maximal effect
Chain of Cytochrome P450 1A2 (Homo sapiens) (P05177 whole entry, looked up): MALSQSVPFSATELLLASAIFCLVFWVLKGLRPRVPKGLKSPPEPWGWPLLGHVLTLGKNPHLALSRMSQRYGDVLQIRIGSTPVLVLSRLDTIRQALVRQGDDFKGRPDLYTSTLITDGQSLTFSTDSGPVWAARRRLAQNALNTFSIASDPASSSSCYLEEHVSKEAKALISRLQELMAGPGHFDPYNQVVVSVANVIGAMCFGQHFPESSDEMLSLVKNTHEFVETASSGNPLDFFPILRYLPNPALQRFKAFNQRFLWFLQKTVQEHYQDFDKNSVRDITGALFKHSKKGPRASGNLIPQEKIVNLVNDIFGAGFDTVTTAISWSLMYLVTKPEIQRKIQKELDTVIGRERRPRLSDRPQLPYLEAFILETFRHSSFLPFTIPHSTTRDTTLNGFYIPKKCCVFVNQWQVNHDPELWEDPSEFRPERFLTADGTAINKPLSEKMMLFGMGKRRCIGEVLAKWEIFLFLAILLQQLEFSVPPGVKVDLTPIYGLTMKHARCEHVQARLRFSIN
Outline: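 Enzymatic CYP1A2 assay, human, luminescent: 10 min compound–enzyme–substrate preincubation, 1 h NADPH-dependent turnover, 20 min detection step, room temperature throughout. Reduced light indicates lower CYP1A2 activity.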

[10] = biological target: Voltage-gated inwardly rectifying potassium channel KCNH2 (Homo sapiens) (UniProt Q12809); test: Human Ether-a-go-go-Related Gene (hERG) channel small molecule antagonists: fluorescence cell-based qHTS assay (AID 1671200); further: nearly all actives have a fitted effect of over 50% in size; further: potency means the concentration at half of the fitted maximal effect
Chain of Voltage-gated inwardly rectifying potassium channel KCNH2 (Homo sapiens) (Q12809 whole entry, looked up): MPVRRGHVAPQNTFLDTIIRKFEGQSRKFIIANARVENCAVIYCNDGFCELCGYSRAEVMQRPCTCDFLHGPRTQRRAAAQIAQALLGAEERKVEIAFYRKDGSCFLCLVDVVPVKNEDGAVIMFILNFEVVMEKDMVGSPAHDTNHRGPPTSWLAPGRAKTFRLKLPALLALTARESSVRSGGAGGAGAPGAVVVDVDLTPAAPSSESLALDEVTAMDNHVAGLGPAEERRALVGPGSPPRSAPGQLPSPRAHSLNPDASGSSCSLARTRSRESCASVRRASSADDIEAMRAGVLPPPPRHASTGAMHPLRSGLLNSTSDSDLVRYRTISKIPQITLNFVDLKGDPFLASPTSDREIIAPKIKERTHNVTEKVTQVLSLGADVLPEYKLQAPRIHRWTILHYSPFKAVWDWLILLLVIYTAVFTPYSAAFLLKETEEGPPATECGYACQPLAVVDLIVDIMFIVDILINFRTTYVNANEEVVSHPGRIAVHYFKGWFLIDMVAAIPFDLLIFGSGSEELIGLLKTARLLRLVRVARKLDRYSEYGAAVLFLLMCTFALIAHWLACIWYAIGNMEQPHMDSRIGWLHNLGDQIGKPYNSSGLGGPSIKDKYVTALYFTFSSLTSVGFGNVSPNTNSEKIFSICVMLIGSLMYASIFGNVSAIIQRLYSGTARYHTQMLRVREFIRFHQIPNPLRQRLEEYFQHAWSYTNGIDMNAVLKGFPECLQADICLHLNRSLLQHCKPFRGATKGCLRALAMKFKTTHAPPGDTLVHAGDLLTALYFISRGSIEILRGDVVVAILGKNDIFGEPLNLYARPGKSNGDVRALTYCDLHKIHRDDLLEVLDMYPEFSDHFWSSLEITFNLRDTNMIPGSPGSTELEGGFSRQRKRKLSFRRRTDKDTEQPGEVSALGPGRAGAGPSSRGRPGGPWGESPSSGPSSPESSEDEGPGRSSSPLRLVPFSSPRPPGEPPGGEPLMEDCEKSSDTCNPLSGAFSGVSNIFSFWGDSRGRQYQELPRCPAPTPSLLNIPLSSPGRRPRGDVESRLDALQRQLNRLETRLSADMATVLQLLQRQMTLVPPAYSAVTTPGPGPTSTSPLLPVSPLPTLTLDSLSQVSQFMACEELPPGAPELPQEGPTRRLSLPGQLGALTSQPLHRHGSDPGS
Outline: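 Channel function was assessed by thallium flux. Cells seeded the previous day and kept at 37 C took up FluxOR II dye over 1 h in the dark at room temperature, then sat another 10 min before stimulation.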

[11] = biological target: Cytochrome P450 3A4 (Homo sapiens) (UniProt P08684); test: Cytochrome P450 Family 3 Subfamily A Member 4 (CYP3A4) small molecule antagonists: luciferase reporter qHTS assay (AID 1671201); further: nearly all actives have a fitted effect of over 50% in size; further: potency means the concentration at half of the fitted maximal effect
Chain of Cytochrome P450 3A4 (Homo sapiens) (P08684 whole entry, looked up): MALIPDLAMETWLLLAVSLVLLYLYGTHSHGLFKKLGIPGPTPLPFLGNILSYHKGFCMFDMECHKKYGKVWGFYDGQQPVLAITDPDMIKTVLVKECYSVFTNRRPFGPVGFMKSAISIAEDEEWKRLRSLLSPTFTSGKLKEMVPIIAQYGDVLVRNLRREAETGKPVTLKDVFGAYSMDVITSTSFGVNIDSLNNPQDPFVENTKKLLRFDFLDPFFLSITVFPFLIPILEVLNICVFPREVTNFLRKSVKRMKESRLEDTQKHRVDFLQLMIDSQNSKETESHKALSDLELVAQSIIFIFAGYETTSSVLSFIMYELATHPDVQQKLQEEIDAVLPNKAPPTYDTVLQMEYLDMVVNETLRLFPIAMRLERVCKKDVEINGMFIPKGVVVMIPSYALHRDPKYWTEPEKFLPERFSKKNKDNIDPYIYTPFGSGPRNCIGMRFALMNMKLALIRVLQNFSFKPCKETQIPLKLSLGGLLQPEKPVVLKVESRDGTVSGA
Outline: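 Compounds in DMSO were pin-transferred onto CYP3A4 enzyme-substrate mix and held 10 min at room temperature. NADPH regenerating solution started the reaction for 1 h; luciferin detection reagent stopped it, and luminescence was read after 20 min.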

[12] = biological target: Cytochrome P450 2D6 (Homo sapiens) (UniProt P10635); test: Cytochrome P450 Family 2 Subfamily D Member 6 (CYP2D6) small molecule antagonists: luciferase reporter qHTS assay (AID 1671196); further: nearly all actives have a fitted effect of over 50% in size; further: potency means the concentration at half of the fitted maximal effect
Chain of Cytochrome P450 2D6 (Homo sapiens) (P10635 whole entry, looked up): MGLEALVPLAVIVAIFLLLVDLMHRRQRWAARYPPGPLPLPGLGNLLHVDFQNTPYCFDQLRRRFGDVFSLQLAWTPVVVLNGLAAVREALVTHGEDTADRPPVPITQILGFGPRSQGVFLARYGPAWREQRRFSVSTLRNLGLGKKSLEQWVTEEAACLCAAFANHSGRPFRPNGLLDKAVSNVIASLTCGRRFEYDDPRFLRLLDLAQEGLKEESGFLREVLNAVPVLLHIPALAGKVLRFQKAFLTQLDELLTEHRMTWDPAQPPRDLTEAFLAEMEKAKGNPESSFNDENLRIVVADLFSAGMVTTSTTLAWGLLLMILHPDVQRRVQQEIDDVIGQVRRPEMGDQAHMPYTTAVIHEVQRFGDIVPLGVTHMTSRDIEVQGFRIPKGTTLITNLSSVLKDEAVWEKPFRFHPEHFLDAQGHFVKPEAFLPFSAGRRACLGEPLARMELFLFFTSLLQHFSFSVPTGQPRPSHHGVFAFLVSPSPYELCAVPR
Outline: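 Each well received CYP2D6 with its proluciferin substrate and chemical, sat 10 min, then got NADPH regeneration solution for 1 h at room temperature. Luminescence in RLU served as the activity measure.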

[13] = biological target: Nuclear receptor subfamily 1 group I member 2 (Rattus norvegicus) (UniProt Q9R1A7); test: Rat pregnane X receptor (rPXR) activation by small molecules, qHTS assay (AID 1346983); details: rPXR luciferase reporter cells, One-Glo luminescence, 24 h; max activation: hits give high values; further: nearly all actives have a fitted effect of over 20% in size
Chain of Nuclear receptor subfamily 1 group I member 2 (Rattus norvegicus) (Q9R1A7 whole entry, looked up): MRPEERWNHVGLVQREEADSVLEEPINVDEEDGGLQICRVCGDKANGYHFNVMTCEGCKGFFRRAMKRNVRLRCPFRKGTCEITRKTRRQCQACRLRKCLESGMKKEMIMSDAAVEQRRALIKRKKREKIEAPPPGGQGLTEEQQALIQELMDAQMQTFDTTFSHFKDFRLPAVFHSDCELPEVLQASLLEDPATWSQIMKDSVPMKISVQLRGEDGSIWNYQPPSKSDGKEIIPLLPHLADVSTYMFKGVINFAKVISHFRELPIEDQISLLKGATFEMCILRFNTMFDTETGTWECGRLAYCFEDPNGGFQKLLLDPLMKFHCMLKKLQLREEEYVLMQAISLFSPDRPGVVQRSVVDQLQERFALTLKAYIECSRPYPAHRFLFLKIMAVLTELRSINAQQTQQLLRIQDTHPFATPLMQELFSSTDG
Outline: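 Cell-based rPXR activation assay: rPXR cells, 2,000 per well, rested 5hr at 37 C, then exposed to compounds in DMSO for 24 hr at 37 C. Luciferase activity read by One-Glo luminescence after 30 min at room temperature.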

[14] = biological target: Nuclear receptor subfamily 1 group I member 2 (Homo sapiens) (UniProt O75469); test: CYP3A4 induction through human pregnane X receptor (PXR) by small molecules, qHTS assay (AID 1346984); further: nearly all actives have a fitted effect of over 40% in size
Outline: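 Readings come from a luciferase reporter: DPX-2 cells, which are HepG2 cotransfected with PXR and a CYP3A4-promoter construct, were exposed to test compounds for 24 h at 37C before One-Glo detection.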

[15] = biological target: Nuclear receptor subfamily 1 group I member 2 (Homo sapiens) (UniProt O75469); test: Human pregnane X receptor (PXR) activation by small molecules, qHTS assay (AID 1346985); further: nearly all actives have a fitted effect of over 40% in size
Outline: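 DPX-2 cells (HepG2 co-transfected with a PXR response element and a CYP3A4-promoter luciferase construct) were seeded at 2,000 per well, rested 5 hr at 37C, then exposed to DMSO-dissolved compounds for 24 hr. Activation was read as luciferase luminescence.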

Compound | Potency [1] | Potency [2] | Potency [3] | outcome [4] | Potency [5] | Potency [6] | Potency [7] | Potency [8] | Potency [9] | Potency [10] | Potency [11] | Potency [12] | max activation [13] [%] | Potency [14] | Potency [15]
Nc1ccc(S(=O)(=O)O)c(N)c1 | inactive | inactive | inactive | inactive | inactive | inactive | 31.7 µM (active) | inactive | 22.4 µM (active) | inactive | inactive | – | – | – | –
CC(CCc1ccc2c(c1)OCO2)NN (stereo unspecified) | inactive | inactive | inactive | – | inactive | inactive | 38.9 µM (active) | 15.5 µM (active) | 1.44 µM (active) | – | – | 30.9 µM (active) | – | – | –
Cn1c(=O)c2c(ncn2CC(=O)O)n(C)c1=O | inactive | inactive | inactive | inactive | inactive | inactive | – | inactive | inactive | inactive | inactive | inactive | – | – | –
Oc1cc(O)c(Cl)cc1Cl | inactive | inactive | inactive | inactive | inactive | inactive | inactive | 40.9 µM (active) | 18.3 µM (active) | inactive | 36.5 µM (active) | – | – | – | –
CO/N=C1\CN(c2nc3c(cc2F)c(=O)c(C(=O)O)cn3C2CC2)CC1CN (stereo unspecified) | inactive | inactive | – | inactive | inactive | inactive | inactive | inactive | inactive | – | inactive | inactive | -0.199 | inactive | inactive
CC(C)C(OC(=O)c1ccccc1)C(C)(C)COC(=O)c1ccccc1 (stereo unspecified) | inactive | inactive | inactive | inactive | inactive | – | 6.33 µM (active) | 2 µM (active) | 35.6 µM (active) | – | inactive | inactive | – | – | –
CCCCCC=CCC=CCCCCCCCC(=O)OCC | inactive | inactive | – | inactive | inactive | 29.8 µM (active) | 21.9 µM (active) | 15.5 µM (active) | 27.5 µM (active) | – | – | inactive | -2.8 | inactive | inactive
O=C(CCCCCCC(=O)Nc1ccccc1)NO | 8.41 µM (active) | 4.22 µM (active) | 13.3 µM (active) | – | – | 7.5 µM (active) | 7.76 µM (active) | – | 12.9 µM (active) | inactive | inactive | 5.49 µM (active) | -13.8 | inactive | inactive
C/C(=N/NC(=O)c1ccncc1)C(=O)O | inactive | inactive | inactive | inactive | inactive | inactive | – | inactive | inactive | inactive | inactive | inactive | – | – | –
CCOC(=O)CC(=O)C(=O)OCC | inactive | inactive | inactive | inactive | inactive | – | 35.6 µM (active) | 39.9 µM (active) | 31.7 µM (active) | – | 71 µM (active) | inactive | – | – | –
C[N+]1(C)CCC(=C(c2ccccc2)c2ccccc2)CC1 | inactive | inactive | inactive | – | inactive | inactive | inactive | inactive | inactive | 8.49 µM (active) | inactive | 12.3 µM (active) | -1.49 | inactive | inactive
CCOC(=N)CC(=O)OCC | inactive | inactive | inactive | inactive | inactive | inactive | inactive | inactive | 39.9 µM (active) | inactive | inactive | – | – | – | –
CCCCC1C(=O)N(c2ccccc2)N(c2ccc(O)cc2)C1=O (stereo unspecified) | 26.6 µM (active) | inactive | 3.76 µM (active) | – | 29.8 µM (active) | 11.9 µM (active) | 17.4 µM (active) | 9.77 µM (active) | inactive | inactive | – | – | 1.09 | inactive | inactive
OCC1CC=CCC1 (stereo unspecified) | inactive | inactive | inactive | – | inactive | inactive | inactive | inactive | inactive | – | inactive | inactive | – | – | –
Cc1oc(C)c(C(=O)Nc2ccccc2)c1C | inactive | inactive | 27.3 µM (active) | inactive | inactive | – | 35.6 µM (active) | 35.6 µM (active) | 15.9 µM (active) | inactive | inactive | 56.4 µM (active) | – | – | –
N#C[C@@H]1C[C@@H]2C[C@@H]2N1C(=O)[C@@H](N)C12CC3CC(CC(O)(C3)C1)C2 | inactive | inactive | inactive | – | inactive | inactive | inactive | inactive | inactive | – | inactive | 38.9 µM (active) | – | – | –
CC[C@H](NC(=O)c1cc(F)ccc1NS(=O)(=O)c1cccc2cccnc12)c1ccccc1 | inactive | inactive | 46 µM (active) | – | – | 0.46 µM (active) | – | 9.49 µM (active) | inactive | – | 1.5 µM (active) | – | – | – | –
Cc1ccc(S)cc1 | inactive | inactive | inactive | inactive | – | inactive | 39.9 µM (active) | 35.6 µM (active) | 31.7 µM (active) | inactive | inactive | inactive | – | – | –
Nc1c(I)cc(I)c(C(=O)N(CCC(=O)O)c2ccccc2)c1I | inactive | inactive | inactive | inactive | inactive | 26.6 µM (active) | – | – | inactive | inactive | inactive | inactive | – | – | –
